From PubChem BioAssay come the findings set out here.

Structures are written as SMILES. Unmarked numbers belong to inactive results. No rule for the calls is given here.

Pantothenate synthetase (Mycobacterium tuberculosis (strain ATCC 25618 / H37Rv)), sequence (P9WIL5 whole entry, looked up): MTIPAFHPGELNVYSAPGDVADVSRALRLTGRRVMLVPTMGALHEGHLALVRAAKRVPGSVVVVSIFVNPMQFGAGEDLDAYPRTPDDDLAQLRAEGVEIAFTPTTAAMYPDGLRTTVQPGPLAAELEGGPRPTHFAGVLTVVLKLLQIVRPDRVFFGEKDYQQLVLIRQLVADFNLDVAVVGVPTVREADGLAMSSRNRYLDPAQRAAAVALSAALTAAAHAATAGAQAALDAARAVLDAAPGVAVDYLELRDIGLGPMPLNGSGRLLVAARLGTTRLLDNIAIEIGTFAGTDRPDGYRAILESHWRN

The assay concerns the target Pantothenate synthetase (Mycobacterium tuberculosis (strain ATCC 25618 / H37Rv)) (UniProt P9WIL5). The experiment in a line: Recombinant Mtb pantothenate synthetase (PanC) inhibitors, coupled enzyme, confirmatory (AID 375).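 Also: 0% = full reaction with vehicle and 100% = no enzyme background.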 The settings on record: coupled enzyme assay; at 10 µM, hits give high values.
The inhibition is how much of the control response was suppressed. As for `CCOc1cc2oc(=O)c3c(c2cc1Cl)CCC3`, the inhibition is 0%.
Regarding `CC(=O)OC(C(=O)NCc1ccco1)c1cccnc1` (stereo not given), the inhibition is 0%.
Then `CCOc1ccc(CCNc2nc3c(c(=O)n(C)c(=O)n3C)n2CC)cc1OCC`, with 0%; and `Cn1c(=O)c2[nH]c(NCC3CCCO3)nc2n(-c2ccccc2)c1=O` (stereo not given), with 0%; and `CCn1c(SCC(=O)Nc2ccc(C(=O)OC)cc2)nnc1-c1cccs1`, with 3%.
Under `O=C(CSc1nnc(CNC(=O)c2cccs2)o1)NC1CCCC1` stands 0%; under `Cc1cc(C)nc(N(C#N)CC(=O)N2CCC(C(N)=O)CC2)n1`, 1%; under `CC1CCCN(C(=O)CN2C(=O)c3ccccc3C2=O)C1` (stereo not given), 3%.
For the compound `COc1cccc(OC)c1OCCNCCO`, the inhibition was 2%.
As to `C[C@]12CCC(=O)C=C1CC[C@@H]1[C@@H]2C(=O)C[C@@]2(C)[C@H]1CC[C@]2(O)C(=O)CO`, the inhibition was 0%.
Under `COC(=O)c1ccc(NC(=O)C2C3CCC(C3)C2C(=O)O)cc1` (stereo not given) stands 0%; under `COc1ccc(CNC(=O)COC(=O)c2n[nH]c3ccccc23)cc1OC`, 7%; under `COc1cc(S(=O)(=O)N(C)C)ccc1F`, 1%.
As for `O=C(NCCC1=CCCCC1)c1cc2c(s1)CS(=O)(=O)C2`, the inhibition was 1%.
Under `Cc1ccc(-c2nnn(CC(=O)N(Cc3cccs3)C(C(=O)NC(C)(C)C)c3ccc(C)o3)n2)o1` (stereo not given) stands 0%.
With `CCOC(OCC)P(=O)(C(C)C)C(C)C`, the inhibition is 0%.
Under `CS(=O)(=O)N1CCCC(C(=O)N2CCOCC2)C1` (stereo not given) stands 6%.
As to `N#CCSc1nc2c(c(C3CC=CCC3)c1C#N)CCC2` (stereo not given), the inhibition was 6%.
Under `COc1cccc(-n2c(SCC(=O)N3CCCC3)nc3c([nH]c4ccccc43)c2=O)c1` stands 0%; under `O=S(=O)(c1cccc(S(=O)(=O)N2CCC(N3CCCCC3)CC2)c1)N1CCOCC1`, 0%; under `COc1cccc(OC)c1C(=O)n1nc(C)cc1C`, 6%.
As to `Cc1nc2ccccc2nc1OCC(=O)Nc1cc(C(F)(F)F)ccc1N1CCOCC1`, the inhibition is 0%.
Under `Cc1sc2nc(SCC(=O)N3CCN(CCO)CC3)n(-c3ccccc3)c(=O)c2c1C` stands 6%.
Under `CCOC(=O)c1[nH]c2ccccc2c1NC(=O)C(CC)CC` stands 8%; under `COc1ccccc1N1CCN(C(=O)CSc2nc3ncnc(N)c3[nH]2)CC1`, 8%; under `Brc1cccc(-c2cnc3n2CCCCC3)c1`, 4%.
Under `Cc1cc(NC(c2cccnc2)c2c(C)[nH]c3ccccc23)no1` (stereo not given) stands 0%; under `CCOc1ccccc1C1C(C(=O)Nc2ccc(OC)cc2)=C(C)Nc2nc(CCCO)nn21` (stereo not given), 0%.
Consider `COc1ccc(CN(CC(=O)NCC2CCCO2)C(=O)CCC(=O)Nc2cc(C)on2)cc1` (stereo not given), for which the inhibition was 0%.
Then `O=S(=O)(c1ccc2c(c1)OCCO2)N(Cc1ccc(F)cc1)Cc1nnc(-c2cccs2)o1`, with 5%; and `COc1ccc(-c2noc(CCC(=O)NCCCN3CCC(Cc4ccccc4)CC3)n2)cc1`, with 0%.
Consider `COc1cc(C(N)=O)ccc1OCc1ccccc1`, for which the inhibition was 3%.
Under `COc1ccccc1NC(=O)N1c2ccc(F)cc2CCC1C` (stereo not given) stands 8%; under `O=C(COc1ccccc1)NCC(c1cccs1)N1CCOCC1` (stereo not given), 4%; under `Cc1cc(C)cc(OCCCC(=O)O)c1`, 4%.
Under `O=C(CSc1ncnc2sc3c(c12)CCCCC3)NCc1ccco1` stands 3%; under `CCCc1nc(NCc2ccncc2)c2nnn(Cc3ccccc3F)c2n1`, 0%.
Under `N#Cc1ccccc1NC(=O)CSc1nnc(-c2ccccc2)n1-c1ccccc1` stands 0%; under `Cn1c(=O)c2c(nc(Oc3ccc4c(c3)OCO4)n2Cc2ccc(F)cc2)n(C)c1=O`, 0%.
Take `COc1cccc(Cn2c(Oc3ccccc3)nc3c2c(=O)n(C)c(=O)n3C)c1`: the inhibition was 0%.
